Shown are actives, neighbours in structure and some others; about 4.5% of the full set was active somewhere.
EBNA-1 inhibitor: blocks EBNA-1 binding to DNA; hit rate 0.34% among 300,000; inhibition, % at 14.8 µM; EBNA-1 DNA binding, fluorescence polarization; AID 1950; in the data active means inhibition above about 28%
Rpn11 inh: blocks the human proteasome subunit Rpn11; inhibition, % at 20 µM; human 26S proteasome, Ub4-pepOG fluorescence polarization; 20S core pre-blocked with epoxomicin; O00487; hit rate 0.59% among 360,000; AID 588493;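 active means inhibition at 20 µM, scaled to each plate's controls, above about 33%, limit read from the data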
Target sequence (O00487 whole entry, looked up): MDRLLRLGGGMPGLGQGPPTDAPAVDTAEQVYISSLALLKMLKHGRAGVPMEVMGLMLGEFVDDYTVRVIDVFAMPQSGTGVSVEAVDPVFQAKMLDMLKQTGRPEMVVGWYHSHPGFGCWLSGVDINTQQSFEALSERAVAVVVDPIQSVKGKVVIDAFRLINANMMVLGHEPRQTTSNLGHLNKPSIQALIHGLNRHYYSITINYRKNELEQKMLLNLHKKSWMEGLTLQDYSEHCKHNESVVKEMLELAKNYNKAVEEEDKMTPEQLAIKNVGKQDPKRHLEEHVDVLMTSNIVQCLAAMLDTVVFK
dFosB activator: activators of mouse delta FosB homodimer. AID 493131. hit rate 0.99% among 340,000. activation, % at 25 µM. P13346. purified delta FosB, TAMRA-CDK5 oligo fluorescence polarization; percent of positive-control signal above neutral wells;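 active means mean activation above about 17%, with every replicate also reaching it, limit read from the data, passing the limit was not always enough; inconclusive means only one of the two conditions met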
Target sequence (P13346 whole entry, looked up): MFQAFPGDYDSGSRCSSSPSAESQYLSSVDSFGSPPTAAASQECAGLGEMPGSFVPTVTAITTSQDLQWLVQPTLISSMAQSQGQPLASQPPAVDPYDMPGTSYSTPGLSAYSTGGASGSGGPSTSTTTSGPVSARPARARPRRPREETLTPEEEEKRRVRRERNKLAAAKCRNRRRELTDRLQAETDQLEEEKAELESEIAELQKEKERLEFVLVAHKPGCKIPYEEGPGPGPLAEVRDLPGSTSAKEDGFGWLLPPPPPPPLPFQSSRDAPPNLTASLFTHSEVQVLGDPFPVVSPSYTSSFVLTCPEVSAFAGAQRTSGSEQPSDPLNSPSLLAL
TPT1 inhibitor: C. albicans TPT1 enzyme inhibition | recombinant caTPT1, FP RNA substrate dephosphorylation | inhibition, % at 5 µM | hit rate 0.81% among 300,000;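 active means inhibition above the mean of all tested compounds plus 3 SD, set per screening campaign, cut at about 24% in these data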
NR3A LBD binder: NR3A (human) ligand-binding domain modulation; NR3A LBD differential scanning fluorimetry, Tm shift; 0% = protein alone, 100% = glycine-bound protein; Tm shift relative to glycine control, % at 25 µM; hit rate 2.5% among 340,000;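 active means melting temperature shift of at least 10% of the positive control shift, at one fixed dose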
ZTA DNA inh: blocks Epstein-Barr virus ZTA, an EBNA-1 counter-screen; hit rate 0.15% among 320,000; inhibition, % at 11 µM; AID 2234; ZTA-DNA binding, fluorescence polarization; in the data active means inhibition above about 33%
Of the large screens only hits and unclear results are named; the others gave an inactive call.

Cc1ccc(S(=O)(=O)Nc2ccccc2CNc2ccccn2)cc1	none
Cc1ccc2[nH]c(O)c(N=NC(=O)CCc3ccccc3)c2c1Br	dFosB activator 17, NR3A LBD binder 17
COc1ccc(N(CC(=O)N2CCN(Cc3ccccc3)CC2)S(C)(=O)=O)cc1Cl	none
O=C(O)c1ccccc1NS(=O)(=O)c1ccc(NN=Cc2ccc(F)cc2)c([N+](=O)[O-])c1	NR3A LBD binder 12.4 (no result: EBNA-1 inhibitor, TPT1 inhibitor, ZTA DNA inh)
CC(=O)Nc1ccc(NC(=O)/C=C/c2ccc(Cl)cc2)cc1	NR3A LBD binder 12.8
O=C(CN1CCCC1)Nc1nc(-c2ccc(Cl)cc2)cs1	none (no result: EBNA-1 inhibitor, dFosB activator, TPT1 inhibitor, NR3A LBD binder, ZTA DNA inh)
c1ccc(C(Cc2nc(-c3cccnc3)no2)c2ccccc2)cc1	none
Cc1ccc(SCC(=O)OCC(=O)N(C)C2CCS(=O)(=O)C2)cc1C (stereo not given)	none (no result: EBNA-1 inhibitor, TPT1 inhibitor)
c1ccc(C(c2ccccc2)c2nc(-c3cccnc3)no2)cc1	NR3A LBD binder 16
CCCC[C@@H]1CNCCN1CCCc1cc(OC)c(OC)c(OC)c1	none
O=C(N/N=C/c1ccc(-c2cccc([N+](=O)[O-])c2)o1)[C@H]1C[C@@H]1c1ccccc1	NR3A LBD binder 15
CC(C)NC(=O)c1ccccc1S(=O)(=O)c1ccccc1C#N	none
COc1cccc(NC(=O)Nc2nc(-c3ccc(OC)c(OC)c3)cs2)c1	NR3A LBD binder 23
O=C(CNC(=O)c1ccccc1Br)N/N=C/c1ccccc1O	none
CC(=O)Oc1cccc(/C=C2\Sc3ccccc3C2=O)c1	NR3A LBD binder 17.0
COCCN(C(=O)C1CC(=O)N(Cc2ccc(C)cc2)C1)c1c(N)n(CC(C)C)c(=O)[nH]c1=O (stereo not given)	none (no result: EBNA-1 inhibitor, TPT1 inhibitor)
CN(C)c1ccc(C=c2c3ccccc3n3c2cc(-c2ccc(Cl)cc2)[n+]3C)cc1	dFosB activator 49.8 (no result: EBNA-1 inhibitor, TPT1 inhibitor, ZTA DNA inh)
COc1ccccc1NC(=O)Nc1nc(CC(=O)Nc2ccc(N(C)C)cc2)cs1	NR3A LBD binder 24
COc1ncccc1-c1nnn(-c2ccc(F)cc2)n1	none
O=C(N/N=C/c1ccc(-c2cccc([N+](=O)[O-])c2)o1)c1cccs1	NR3A LBD binder 14
COc1ccccc1OCC(=O)N1CCN(C(=O)c2ccco2)CC1	NR3A LBD binder 10
Cc1cc(C(=O)NNC(=S)NCc2ccco2)n(C)n1	none
O/N=C(/c1ccc(F)cc1)C1CC1c1c(F)cccc1Cl (stereo not given)	none
Cc1c2ccncc2cc2c1[nH]c1ccccc12	dFosB activator 78.3 (no result: EBNA-1 inhibitor, TPT1 inhibitor, ZTA DNA inh)
CCN(CC)CCNC(=O)C(Oc1ccccc1)Oc1ccccc1	NR3A LBD binder 31
O=C(Nc1ccc(F)cc1)Nc1ccc2c(c1)OCO2	NR3A LBD binder 11
NS(=O)(=O)c1ccc(CCNC(=O)COC(=O)/C=C/c2cc(Br)ccc2F)cc1	none (no result: EBNA-1 inhibitor, dFosB activator, TPT1 inhibitor, ZTA DNA inh)
Cc1ccc(-c2nn(-c3ccccc3)cc2/C=N/O)cc1	none
Cc1ccc(C)c(N2CCN(C(=O)C3CCN(c4nnc(N5CCCC5=O)s4)CC3)CC2)c1	none
Cc1cc2c(cc1C)CSC(c1ccc3ccccc3c1O)SC2	NR3A LBD binder 15
Cc1ccc(CN2CCN(CC(=O)N=Nc3c(O)[nH]c4ccccc34)CC2)cc1	NR3A LBD binder 19.9
O=c1cc2oc3cc(O)c(O)cc3c(-c3ccccc3[N+](=O)[O-])c-2cc1O	none
O=C(Nc1cccc(C(=O)O)c1)Nc1ccc2c(c1)OCO2	NR3A LBD binder 24
CCC(C)C(NC(=O)CCC(=O)OCC(=O)[C@@]1(O)CCC2[C@@H]3CCC4=CC(=O)C=C[C@]4(C)C3[C@@H](O)C[C@@]21C)C(=O)O (stereo not given in full)	none
Cc1ccc2[nH]c3c(c2c1)CCN1C(=O)OC(C)(C)C31C (stereo not given)	none
COc1ccc(CCNC(=O)CSc2ccc3nnc(CCNC(=O)c4ccccc4)n3n2)cc1OC	none
O=C(CC1S/C(=N/N=C/c2c[nH]c3ccccc23)NC1=O)Nc1ccccc1 (stereo not given)	none
Cc1ccc(-n2nnnc2SCC(=O)Nc2nc(-c3ccc(F)cc3)cs2)cc1C	NR3A LBD binder 30
COc1ccc(NC(=O)c2ccc([N+](=O)[O-])cc2[N+](=O)[O-])c(OC)c1	none
O=C(CO/N=C/c1ccccc1O)N1CCc2ccccc21	none
COc1ccc(NC(=O)Nc2ccc3c(c2)N(C)C(=O)CS3)cc1Cl	NR3A LBD binder 27
CCOc1ccc(S(=O)(=O)N2CCC(C(=O)N3CCc4ccccc4C3)CC2)cc1	NR3A LBD binder 20
O=C1CN(C(=O)c2c(F)cccc2F)C(c2ccc(F)cc2)c2cc(F)ccc2N1 (stereo not given)	none
O=C(Oc1ccc(-n2cnnn2)cc1)c1ccccc1	none
O=C(c1ccco1)N1CCN(Cc2nnc(-c3cccc(Br)c3)o2)CC1	none
O=C(CN(Cc1ccccc1Cl)C(=O)c1csnn1)NCCc1ccccc1	none
Cc1cc2c(cc1C)CSC(c1ccccc1O)SC2	NR3A LBD binder 12
CC(C)(C)NC(=O)C(=O)NNC(=O)COc1ccc(Br)cc1	none
Cc1ccc(SCc2cc(=O)[nH]c(Nc3nc(C)c4ccc(C)cc4n3)n2)cc1	none
Cc1ccc2[nH]c3ccccc3c(=O)c2c1	none
CCSc1nnc(-c2ccc(Cl)cc2Cl)o1	NR3A LBD binder 16
C[C@@H]1CNC(=O)c2c(C(=O)NCC(=O)OC(C)(C)C)ncn21	none (no result: EBNA-1 inhibitor, dFosB activator, TPT1 inhibitor, NR3A LBD binder, ZTA DNA inh)
Cc1cc(C)c(NC(=O)Cn2cnc3c(oc4ccccc43)c2=O)c(C)c1	dFosB activator 52.1
CCOc1ccc(NC(=S)Nc2cc(-c3ccccc3)[nH]n2)cc1	NR3A LBD binder 14
Fc1ccc(-c2nnc(SCc3cccnc3)o2)cc1	none
COC(=O)c1ccc(NC(=O)c2cccc(N3C(=O)C4C5C=CC(C6CC56)C4C3=O)c2)cc1 (stereo not given)	dFosB activator 27.5
O=C(N/N=C1/SCC(=O)N1Cc1ccco1)c1ccccc1F	NR3A LBD binder 16
Cc1ccc2nc(/C(C#N)=C\c3ccc(Oc4ccc([N+](=O)[O-])cn4)cc3)[nH]c2c1	NR3A LBD binder 12
CN(CCc1ccccn1)C1CC(=O)N(c2ccc(Cl)cc2)C1=O (stereo not given)	NR3A LBD binder 14
O=C(Oc1c(Cl)cc(Cl)c2cccnc12)c1cccc([N+](=O)[O-])c1	Rpn11 inh 49
O=C(Nc1ccc(S(=O)(=O)Nc2nccs2)cc1)c1cc(-c2ccccc2)nc2ccccc12	NR3A LBD binder 11
CCc1ccc(CNC(=O)C(=O)NCC2CCCO2)cc1 (stereo not given)	none
CCN(CC)S(=O)(=O)c1ccc(/C=C/C(=O)OCC(=O)Nc2ccc(C(N)=O)cc2)cc1	none
CC1=NOC(=O)/C1=C/c1ccc(O)c(Cl)c1	NR3A LBD binder 20
CC(CCc1ccccc1)NC(=O)N1CCOCC1 (stereo not given)	none
CCN(CC)c1ccc(/C=N/NC(=O)c2ccc3c(c2)OCCO3)cc1	none (no result: EBNA-1 inhibitor, TPT1 inhibitor, ZTA DNA inh)

Assay outcomes deposited in PubChem by several laboratories.
